Hit rate of the full screen: of about 2,500 compounds, about 2,100 (84%) were called active. The set was probably picked from earlier hits. Not all results are given here. Entries with a potency or affinity are not part of this list. Values without a mark were called inactive.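 The calls were made as follows: active = toxic compounds, whose cell viability fell below 70% of untreated control cells; inactive = the rest.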
Assay: viability of uninfected HEp-2 cells – cell-based, HTS, cytotoxicity control for RSV inhibitor project, dose response (AID 2410);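 also: cells exposed to compound for six days before readout; 100% = median signal of untreated cell control wells on each plate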
Conditions: HEp-2 viability, luminescence, cytotoxicity counter-screen; series mostly up to 50 µM; viability: at the top concentration

Row | Compound | viability
1 | CCOC(=O)c1cc(CC)sc1NC(=O)c1ccc2c(c1)OCCO2 | 78.4%
2 | CCC(CC)NC(=O)COC(=O)c1ccc(NS(=O)(=O)c2ccc3c(c2)OCCO3)cc1 | 93.9%
3 | Cc1cccc(Nc2nc(OCC#N)nc(N(C)C)n2)c1 | 99.8%
4 | Cc1ccc(S(=O)(=O)N2CCN(CCO)CC2)cc1-c1nnc2c3ccccc3c(C)nn12 | 110%
5 | Cc1ccnc(NS(=O)(=O)c2ccc(NC(=O)Cc3ccccc3)cc2)n1 | 93.4%
6 | Cc1ccc(C2=NN(C(=O)COc3ncnc4ccccc34)C(c3ccco3)C2)cc1 (stereo not drawn) | 103%
7 | O=C1CN2C(=Nc3ccc(Cl)cc3C2c2ccccc2)CN1 (stereo not drawn) | 90.6%
8 | O=C1CC(Sc2nnc(-c3ccccc3)o2)C(=O)N1c1ccccc1 (stereo not drawn) | 93.9%
9 | CN(CCO)c1nc(N)c2c(N)nc3c(c2c1C#N)CC(=O)N3Cc1cccs1 | 101%
10 | Clc1cccc(Nc2ncnc3c2cnn3-c2ccccc2)c1 | 84%
11 | CCOc1ccc2nc(NC(=O)Cc3cccs3)sc2c1 | 96.1%
12 | Cc1ccc2nc(NC(=O)CCn3c(=O)sc4ccccc43)sc2c1 | 75.8%
13 | COc1cc(NC2c3ncccc3C(=O)N2Cc2ccco2)cc(OC)c1OC (stereo not drawn) | 94.1%
14 | Cc1ccc(-n2nc3c(=O)n(CCCC(=O)NCC(C)c4ccccc4)nc(C)c3c2C)cc1 (stereo not drawn) | 75.8% [at 25 µM]
15 | CC(C(=O)N=Nc1c(O)[nH]c2ccccc12)n1cnc2ccccc2c1=O (stereo not drawn) | 70.9%
16 | CCOC(=O)Cc1nnc(Nc2ccc(C)cc2)c2ccccc12 | 84.4%
17 | COC(=O)c1c(NC(NC(=O)C(C)(C)C)C(Cl)(Cl)Cl)sc2c1CCC2 (stereo not drawn) | 84.3%
18 | Cc1ccc(OCc2ccc(Br)cc2)c([N+](=O)[O-])n1 | 104%
19 | COc1ccc(CNC(=O)CCCn2nc(C)c3c(C)n(-c4ccc(C)cc4)nc3c2=O)cc1 | 93.4%
20 | O=C(CSc1nc2nc3c(cc2c(=O)n1-c1ccccc1)CCCC3)Nc1cccc2ccccc12 | 85%
21 | Nc1c2c(nc3sc4c(c13)CCCC4)-c1ccccc1CC2 | 77.7%
22 | Cc1noc(C)c1C(=O)OC(C)C(=O)Nc1ccc(S(=O)(=O)NC(C)C)cc1 (stereo not drawn) | 86.2%
23 | CCCCc1cc(=O)oc2c3c(cc(OCC(=O)N4CCC[C@H]4C(=O)O)c12)OC(C)(C)CC3 | 106%

Row | Compound | viability
24 | Cc1cc(C)c2c(n1)sc1c(N3CCCCC3)ncnc12 | 118%
25 | COc1ccc(Cl)cc1NS(=O)(=O)c1c(C)[nH]c(C)c1C(=O)N1CCCCC1 | 93.7%
26 | COc1ccc(N(CC(=O)NC2CCCC2)C(=O)c2ccc(C)s2)c(OC)c1 | 81.1%
27 | CCCc1c(C(=O)Nc2ccc(C(F)(F)F)cc2)cnn1-c1ccccc1 | 90.4%
28 | Cc1cc(C)c(C)c(C(=O)CSc2nnc(-c3ccc4[nH]c(C)c(C)c4c3)o2)c1C | 75.9%
29 | Cc1c(NC(=O)CN2C(=O)c3ccccc3C2=O)c(=O)n(-c2ccccc2)n1C | 104%
30 | COc1ccc(S(=O)(=O)NCc2ccco2)cc1-c1nnc2c3ccccc3c(C)nn12 | 71%
31 | C/C(N)=C(/C#N)C(=O)COC(=O)CNS(=O)(=O)c1ccc2ccccc2c1 | 112%
32 | O=c1cc(-c2ccc(O)c(O)c2)oc2c(C3O[C@H](CO)[C@@H](O)[C@H](O)[C@H]3O)c(O)cc(O)c12 (stereo partly drawn) | 109%
33 | COc1ccc(OC)c(-c2nc3c(C)n[nH]c(=O)c3[nH]2)c1 | 75.5%
34 | COc1ccc2c(CC(=O)Nc3ccc(OC)c(NS(=O)(=O)c4ccc(F)cc4)c3)coc2c1 | 72.2%
35 | COc1ccc(C(C)=O)cc1COc1ncnc2ccccc12 | 95.6%
36 | Cc1ccc(-c2n[nH]c(=S)n2/N=C/c2ccncc2)cc1 | 103%
37 | COCCNC(=O)c1cc2c(s1)-c1ccc(Cl)cc1SC2 | 94%
38 | Clc1ccc(Nc2ccc3ccccc3n2)cc1 | 74.3%
39 | Cc1cc2cc(C)c(NCCNC(=O)c3ccccc3F)nc2cc1C | 89.4%
40 | O=C(NC1=NCCS1)c1ccc(-c2ccc(Cl)cc2)o1 | 86.3%
41 | CCOC(=O)N1CCN(C(=O)CSc2nnc(-c3ccc(C)c(C)c3)o2)CC1 | 80.2%
42 | O/N=C/c1ccccc1OCc1ccc(Cl)cc1 | 75.7%
43 | O=C(O)c1nn(CCOc2c(Cl)cccc2Cl)c(=O)c2ccccc12 | 103%
44 | O=C(Nc1ccc(Cl)cc1Cl)C1=Cc2ccccc2OC1 | 77.9%
45 | COc1ccc(C(=O)Nc2cccc3c2CCCC3)c(OC)c1 | 82.8%
46 | O=C(O)c1ccc(N/N=C/c2cc(Br)cs2)cc1 | 70.8%

Row | Compound | viability
47 | CCOc1cccc(C(=O)Nc2ccc(NC(=O)c3ccccc3)c(C)c2)c1 | 93.5%
48 | CCOc1ccc(NC(=O)c2csc3c2CCCC3)cc1 | 94.3%
49 | COc1ccc(CCNC(=O)c2ccc(N(C)S(=O)(=O)c3ccc(C)cc3)cc2)cc1 | 80.8%
50 | COc1ccc2[nH]cc(C(=O)CN3CCN(C4CCCCC4)CC3)c2c1 | 97.3%
51 | CC1(C)Cc2cccc(C(=O)Nc3ccc(F)cc3F)c2O1 | 102%
52 | O=C1c2ccccc2C(=O)N1CC1c2ccccc2CCN1C(=O)C1CCCCC1 (stereo not drawn) | 97.2%
53 | O=c1c2ccccc2nc(/C=C/c2ccc(Br)cc2)n1CCCO | 79.9%
54 | CC(=O)N1CCN(C2=NC(=O)/C(=C/c3ccc(OS(=O)(=O)c4ccccc4)cc3)S2)CC1 | 70.4%
55 | CCn1nc(NC(=O)c2ccccc2)c2cc3cccc(C)c3nc21 | 91.7%
56 | Cc1csc2c(=O)sc(NC(=O)c3ccc(F)cc3)nc12 | 83.2%
57 | N#Cc1c(-c2c(Cl)cccc2Cl)noc1/C=C/Nc1ccc(C(=O)O)cc1 | 84.7%
58 | Cc1[nH]c2ccccc2c1/C=N/Nc1ccc([N+](=O)[O-])cc1 | 71.8%
59 | Cc1ccc(-c2nc(-c3cccnc3)no2)c(C)c1 | 74.2%
60 | COc1ccc2nc(/C=N/NC(=O)[C@H](C)NC(=O)OC(C)(C)C)ccc2c1 | 73.2%
61 | CC(=O)Nc1cccc(-c2csc(Nc3cccc(C)n3)n2)c1 | 75%
62 | CCOC(=O)c1cccc(NC(=O)Nc2cc(OC)ccc2OC)c1 | 108%
63 | N=C1SCC(=O)N1c1nc(-c2ccccc2)cs1 | 70%
64 | CS(=O)(=O)c1ccccc1C(=O)Nc1ccc(-c2nc3ccccc3o2)cc1 | 77%
65 | CSc1nnc(-c2ccc(Cl)cc2Cl)o1 | 94.3%
66 | CCOc1ccc2nc3c(cc2c1)CN(CCCO)C(=NCCOC)S3 | 83.7%
67 | O=[N+]([O-])c1ccc2c(c1)nnn2-c1ccccc1 | 106%
68 | CCN(CC)c1nc(Nc2ccc(Cl)cc2)nc(OCC#N)n1 | 83.7%

— PubChem BioAssay AID2410 (Southern Research Specialized Biocontainment Screening …, 2010)
